The list is not random: actives were taken first. Their share in the collection is about 3.1%.
TSHR antag: Antagonists of the Thyroid Stimulating Hormone Receptor: HTS campaign; hit rate 0.2% among 330,000; TSHR-expressing cells, TSH-stimulated cAMP HTRF, 2 h; stronger effect = lower value; activity change, negative = inhibition, % at 11.5 µM; AID 504810, 2011; Thyrotropin receptor (Homo sapiens), P16473;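 active = activity change below a set negative limit, meaning inhibition stronger than a set level, cut at about -70% in these data; inconclusive = activity change between two set negative limits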; note: % is set by controls: 0 for no effect and ±100 for the full control effect
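Antagonism was scored as loss of TSH-driven cAMP in TSHR cells, stimulated with 4nM TSH (EC80) for 2 hours at 37 deg C and detected by homogeneous HTRF competition immunoassay.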
uPA generation: qHTS for Inhibitors of Cell Surface uPA Generation; cell surface uPA generation assay, qHTS; Potency, µM (doses to about 38.3 µM), inactives show at the highest dose activity change, negative = inhibition, most hits filed as inhibitors; hit rate 0.31% among 330,000; AID 540303, 2011; active = well fitted inhibition curve with a large enough effect; inconclusive = small, poorly fitted or top-dose-only effect; inactive = no such curve, though single readings can be large or run the other way; tested in mouse RAW 264.7 cells; note: potency is the fitted concentration of half-maximal effect; % is set by controls: 0 for no effect and ±100 for the full control effect; nearly all actives have a fitted effect of over 55% in size
VDR inhibitor: Inhibitors of the vitamin D receptor (VDR): qHTS. VDR-SRC2-3 peptide fluorescence polarization, 2 h. hit rate 0.93% among 400,000. Potency, µM, without a hit: max response, negative = inhibition, most hits filed as inhibitors. Vitamin D3 receptor (Homo sapiens), P11473. AID 504847, 2011; note: potency is the fitted concentration of half-maximal effect; % is set by controls: 0 for no effect and ±100 for the full control effect
Target sequence (P11473 whole entry, looked up): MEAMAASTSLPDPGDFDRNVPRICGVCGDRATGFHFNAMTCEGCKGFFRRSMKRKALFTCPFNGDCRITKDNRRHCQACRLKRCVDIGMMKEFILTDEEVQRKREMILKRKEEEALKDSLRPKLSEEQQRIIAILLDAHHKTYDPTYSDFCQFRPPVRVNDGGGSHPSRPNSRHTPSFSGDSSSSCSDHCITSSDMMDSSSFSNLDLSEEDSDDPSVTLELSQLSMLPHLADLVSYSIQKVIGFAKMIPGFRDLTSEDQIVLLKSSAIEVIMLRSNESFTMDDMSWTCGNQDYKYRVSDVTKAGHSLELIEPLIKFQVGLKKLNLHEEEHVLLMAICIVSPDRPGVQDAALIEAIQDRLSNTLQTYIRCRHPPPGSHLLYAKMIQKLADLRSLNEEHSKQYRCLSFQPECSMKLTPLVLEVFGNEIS
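Reagent solutions, kept cold and dark, are dispensed first; compounds are then pinned in at 23 nl, plates briefly spun, and incubated 2 h at ambient temperature. Inhibition of VDR–SRC2-3 peptide binding is read by fluorescence polarization.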
TSG101-PTAP inh: qHTS Assay for Iinhibitors of HIV-1 Budding by Blocking the Interaction of PTAP/TSG101. Tumor susceptibility gene 101 protein (Homo sapiens), Q99816. Potency, µM (series often up to 115 µM), without a hit: top-dose activity change, negative = inhibition, hits mostly inhibitors. 340,000 tested, under 10 active. Fluorescence polarization, FITC-PTAP peptide / Tsg101 binding; active = well fitted inhibition curve with a large enough effect in the main read-out, with a control signal flat, not every such curve was filed as active; inconclusive = small, poorly fitted or top-dose-only effect, or effect the other way, or a change in a side signal; inactive = no such curve, though single readings can be large or run the other way; note: potency is the fitted concentration of half-maximal effect; % of control where 0% means no effect
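Fluorescence polarization binding of Tsg101 binding domain (10 uM final) to FITC-labeled PTAP peptide (50 nM final) in HEPES pH 7.5 buffer with NaCl, Tween 20, EDTA, TCEP. Compounds added before peptide; binding 20 min at RT.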
PLK1 PBD inh: qHTS for Inhibitors of PLK1-PDB (polo-like kinase 1 - polo-box domain): Primary Screen; Serine/threonine-protein kinase PLK1 (Homo sapiens), P53350; Plk1 PBD binding of FITC phosphopeptide, fluorescence polarization; Potency, µM, for inactives: max response, negative = inhibition, usual class: inhibitors; hit rate 2.8% among 360,000; AID 720504, 2013; note: potency is the fitted concentration of half-maximal effect; series mostly up to about 57 µM; % is set by controls: 0 for no effect and ±100 for the full control effect; nearly all actives have a fitted effect of over 65% in size
An asterisk follows results filed as active; ? = inconclusive; . = no result shown; ! = not active in a repeat. Unless noted, calls come from the whole dose curve; as a rule, active = well fitted curve in the direction sought with a large enough effect; inconclusive = small, poorly fitted or top-dose-only effect, or another doubt; inactive = no such curve, though single readings can be large; an effect the other way counts as inactive or inconclusive.

SMILES	TSHR antag	uPA generation	VDR inhibitor	TSG101-PTAP inh	PLK1 PBD inh
COc1cc(C=C2C(=O)NC(=O)NC2=O)ccc1O	-9	-7%	-19%	-4%	21µM*
C=C1C(O)[C@@H]2O[C@]3(CC[C@H](/C=C/C(C)[C@@H]4CC(C)=CC5(O[C@H](C[C@@](C)(O)C(=O)O)CCC5O)O4)O3)CC[C@H]2O[C@@H]1C(O)CC(C)[C@H]1OC2(CCCCO2)CCC1C (some centres undefined)	-78*	?	0%	-6%	-17%
CN1C2CCC1CC(OC(c1ccc(F)cc1)c1ccc(F)cc1)C2 (centres undefined)	.	.	-6%	.	.
C=C1C(=O)OC2CC3(C)OC3CCC(C)=CC(OC(C)=O)C12 (centres undefined)	.	-11%	71µM*	-2%	-27%
Cn1cccc1/C=C1\C(=O)NC(=O)N(Cc2ccccc2)C1=O	10	-5%	?	-5%	?
Cc1ccc(-n2c(O)c(/C=C3/C(c4ccccc4)=Nc4ccccc43)c(=O)[nH]c2=O)cc1	13	-13%	-24%	-1%	8.4µM*
CCN(CC)C(=O)c1ccc(NC(=O)c2cccc(S(=O)(=O)N3CCN(Cc4ccccc4)CC3)c2)cc1	-3	?	-10%	-3%	-4%
COc1cc2c(cc1O)[C@@H]1Cc3ccc(OC)c(O)c3CN1CC2	-8	4.5µM*	-7%	0%	-24%
CCCCCCCCCCCC[N+](C)(C)CCOc1ccccc1	.	.	32%	.	.
Cc1ccccc1-n1c(O)c(/C=C2/C(c3ccccc3)=Nc3ccccc32)c(=O)[nH]c1=O	35	-9%	89µM*	-4%	6.7µM*
Oc1ccc(/C=N/NP(=S)(c2ccccc2)c2ccccc2)cc1	-2	9%	-29%	-2%	24µM*
C[C@@]12C(=O)Nc3ccc(F)cc3C(=O)N1[C@H]1c3ccccc3OC[C@@H]1[C@@H]2c1ccccc1	-11	?	-18%	-5%	24µM*
Cc1cc2c(C(C)C)c(O)c(O)c(C=O)c2c(O)c1-c1c(C)cc2c(C(C)C)c(O)c(O)c(C=O)c2c1O	-80*!	.	6.3µM*	.	.
Cc1cccc(N2C(=O)NC(=O)/C(=C\c3ccc4c(c3)CCCN4Cc3ccccc3)C2=O)c1	10	0%	?	?	?
COC(=O)C1=CO[C@@H](C)[C@@H]2CN3CC[C@]4(C(=O)Nc5c4ccc(OC)c5OC)[C@H]3C[C@H]12	.	.	-19%	.	.
Cc1ccc(C[N+](C)(C)C)o1	.	.	-1%	.	.
CN1C(=O)[C@]23CC4=CC=C[C@H](O)[C@H]4N2C(=O)[C@@]1(CO)SS3	.	.	4µM*	.	.
CCS(=O)(=O)C1=NN2C(=N)/C(=C\c3ccc(OC(=O)c4ccco4)cc3)C(=O)N=C2S1	-14	10%	7%	1%	?
COC[C@H]([C@@H](O)[C@@H](O)C(=O)NCC[C@@H](C)c1nc(/C=C/C[C@H]2OC3(C[C@H](O)[C@H]2C)OC([C@@H](C[C@@H](O)[C@@H](C)[C@@H](O)[C@@H](C)/C=C(C)/C(C)=C/C=C/C(C)=C\C#N)OC)[C@@H](OP(=O)(O)O)C3(C)C)co1)N(C)C (some centres undefined)	.	.	2%	.	.
COC(=O)C(O)C(O)(CCC(C)C)C(=O)OC1C(OC)=CC23CCCN2CCc2cc4c(cc2C13)OCO4 (centres undefined)	.	.	4%	.	.
Cc1ccc2c(c1)C1CN(C)CCC1N2C(=O)c1cccs1 (centres undefined)	3	-2%	-11%	1%	-6%
O=C(O)COc1ccc(Br)cc1C(c1c(C(=O)O)[nH]c2ccccc12)c1c(C(=O)O)[nH]c2ccccc12	-2	-3%	?	0%	27µM*
C[N+]1(C)CCO[C@](O)(c2ccc(-c3ccc([C@]4(O)C[N+](C)(C)CCO4)cc3)cc2)C1	.	.	-1%	.	.
COC(=O)C1=C(N)Oc2cc(C)oc(=O)c2C12C(=O)Nc1ccccc12 (centres undefined)	26	-15%	?	-3%	24µM*
COC(=O)N(c1ccccc1)P1(=S)OCCO1	39	4%	?	-7%	12µM*
SMILES	TSHR antag	uPA generation	VDR inhibitor	TSG101-PTAP inh	PLK1 PBD inh
COc1ccc(/C=C2/C(=O)N(c3ccccc3)N=C2C)cc1	.	-1%	89µM*	-5%	3.8µM*
Cc1ccc(N=Cc2c(O)n(-c3ccc(C)cc3)c(=O)[nH]c2=O)cc1	.	7%	7%	0%	-12%
C/C(=N\NC(N)=O)c1c(O)n(C)c(=O)n(C)c1=O	-2	-1%	-10%	1%	30µM*
CN1CCc2cc(O)cc3c2[C@H]1Cc1ccc(O)c(O)c1-3	-16	?	4.5µM*!	0%	-10%
O=C(O)CCC1NCC2CC1CN1CCCCC21 (centres undefined)	.	.	0%	.	.
CCC(C)N=Cc1c(O)n(-c2ccccc2)c(=O)[nH]c1=O (centres undefined)	11	.	?	-2%	27µM*
COc1ccc(C[C@@H]2c3cc(O)c(OC)cc3CCN2C)cc1O	5	12%	18%	.	1%
CC(C)(C)OC(=O)N1CC[C@H]1COc1cnc[c]([Sn]([CH3])([CH3])[CH3])c1	.	.	6%	.	.
CCCc1nn(C)c2c1C(c1ccncc1)C(C#N)=C(N)O2 (centres undefined)	9	0%	-17%	-2%	?
Clc1ccccc1-c1cncnc1NCCc1cnc[nH]1	.	.	-20%	.	.
CCC[C@@H]1CC2=CC(=O)CC[C@]2(C)[C@@H]2CC[C@@]3(C)[C@H](CC[C@]3(O)CCC(=O)O)[C@H]12	.	.	-29%	.	.
CCOP(=S)(OCC)SCn1c(=O)oc2cc(Cl)ccc21	.	.	35µM*	.	.
O=C1NC(=O)N(c2ccc(Br)cc2)C(=O)/C1=C/c1ccsc1	4	-2%	45µM*	-4%	4.7µM*
COC(=O)C1=Nc2ccccc2/C1=C\c1c(O)n(-c2cc(OC)ccc2OC)c(=O)[nH]c1=O	14	4%	?	-4%	3.4µM*
O=C1C=C(N2CC2)c2ccccc2C1=O	.	.	.	.	15µM*
COP(=S)(OC)Oc1ccc([N+](=O)[O-])cc1	.	.	16µM*	.	.
C[C@]12CC[C@H]3[C@@H](CC[C@]4(O)C[C@@H](O)CC[C@]34C=O)[C@@]1(O)CC[C@@H]2C1=CC(=O)OC1	-72*	6%	-4%	0%	-1%
CCOP(=O)(Nc1ccc2c(c1)C(=NNC(N)=S)c1ccccc1-2)OCC	.	-5%	?	0%	27µM*
COc1ccc2nc(/N=C/c3c(O)n(-c4cccc(Cl)c4)c(=O)[nH]c3=O)sc2c1	-2	-6%	50µM*	-1%	-30%
CC(O)CNc1ccc([N+](=O)[O-])c2cccnc12 (centres undefined)	0	5%	-9%	-3%	4%
CCC(C)N1C(=O)/C(=C/c2ccc3c(c2)CCN3CCCCl)C(=O)NC1=S (centres undefined)	2	4%	1%	-1%	0.95µM*
CN1CCc2cccc3c2[C@@H]1Cc1ccc(O)c(O)c1-3	-10	-26%	32µM*!	-9%	?
COc1ccc(OC)c(C2=NS(=O)(=O)N(C)C(C(=O)N3CCC4(CC3)OCCO4)=C2)c1	-9	1%	-23%	0%	30µM*
CC(Oc1cc2oc(=O)c3c(c2cc1Cl)CCCC3)C(=O)NCc1ccccn1 (centres undefined)	17	4%	-6%	-4%	24µM*
COC(=O)C1=C(c2ccc(-c3ccccc3)c(F)c2)C[C@@H]2CC[C@H]1N2C(=O)NCc1ccco1	-83*	?	-3%	1%	-23%

High-throughput results as filed in PubChem.
